The values that follow come from publication PMC7862700, “An all-to-all approach to the identification of sequence-specific readers for epigenetic DNA modifications on cytosine”.

Test in all cases: DAPPL (digital affinity profiling via proximity ligation, sequencing); 10 mM Tris-HCl pH 7.5, 50 mM NaCl, 1 mM DTT, 4% glycerol, room temperature, 30 min; GST-TFs on glutathione beads, 16-mer random dsDNA library, 0.1% formaldehyde crosslink after washing; high values mean tight binding
The target of one experiment is T1, FLI1 (Homo sapiens, UniProt Q01543 1-452).
T1 sequence: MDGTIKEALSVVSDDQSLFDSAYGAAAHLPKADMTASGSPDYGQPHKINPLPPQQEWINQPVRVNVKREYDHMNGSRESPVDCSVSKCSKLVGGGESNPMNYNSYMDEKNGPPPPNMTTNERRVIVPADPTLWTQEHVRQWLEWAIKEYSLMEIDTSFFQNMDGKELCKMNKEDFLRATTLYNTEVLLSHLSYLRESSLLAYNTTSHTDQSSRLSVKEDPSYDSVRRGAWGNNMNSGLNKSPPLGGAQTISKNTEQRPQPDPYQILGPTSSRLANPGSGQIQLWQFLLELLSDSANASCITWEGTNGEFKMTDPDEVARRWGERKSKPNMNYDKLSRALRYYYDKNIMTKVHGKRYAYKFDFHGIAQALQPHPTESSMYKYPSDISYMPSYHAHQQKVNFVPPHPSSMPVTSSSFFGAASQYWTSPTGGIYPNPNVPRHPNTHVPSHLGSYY
The note with it: protein: recombinant; tags: N-terminal GST; dsDNA, one strand shown. In outline: (§1)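 Binding signal is given per hexamer as its read frequency for a factor divided by its frequency in the tag-only sample. GST-fused human transcription factors were expressed in yeast, captured on glutathione beads, barcoded with DNA and pooled with that sample, then incubated with 200 nmole of a 16-mer random double-stranded DNA library in Tris/NaCl/DTT/glycerol buffer for 30 min at room temperature. The pools were then washed, crosslinked, proximity-ligated, amplified by PCR and sequenced on an Illumina NextSeq500.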

The next experiment addresses T2, ELK1 (Homo sapiens, UniProt P19419 1-428).
T2 sequence: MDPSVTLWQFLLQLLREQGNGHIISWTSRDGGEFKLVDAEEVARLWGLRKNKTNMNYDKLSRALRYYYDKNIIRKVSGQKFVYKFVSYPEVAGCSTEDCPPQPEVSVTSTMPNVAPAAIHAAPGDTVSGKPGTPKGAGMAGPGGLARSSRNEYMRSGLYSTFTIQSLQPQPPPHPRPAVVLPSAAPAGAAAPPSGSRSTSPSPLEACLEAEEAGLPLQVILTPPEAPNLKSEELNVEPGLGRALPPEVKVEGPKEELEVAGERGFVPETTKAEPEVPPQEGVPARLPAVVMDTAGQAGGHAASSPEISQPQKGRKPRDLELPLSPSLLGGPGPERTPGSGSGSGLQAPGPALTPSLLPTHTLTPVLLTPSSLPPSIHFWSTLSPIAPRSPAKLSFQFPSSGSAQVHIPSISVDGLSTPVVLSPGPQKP
To be noted: protein: recombinant; tags: N-terminal GST; dsDNA, one strand shown. The method in brief:
as §1

A further experiment deals with T3, GABPA (Homo sapiens, UniProt Q06546 1-454).
T3 sequence: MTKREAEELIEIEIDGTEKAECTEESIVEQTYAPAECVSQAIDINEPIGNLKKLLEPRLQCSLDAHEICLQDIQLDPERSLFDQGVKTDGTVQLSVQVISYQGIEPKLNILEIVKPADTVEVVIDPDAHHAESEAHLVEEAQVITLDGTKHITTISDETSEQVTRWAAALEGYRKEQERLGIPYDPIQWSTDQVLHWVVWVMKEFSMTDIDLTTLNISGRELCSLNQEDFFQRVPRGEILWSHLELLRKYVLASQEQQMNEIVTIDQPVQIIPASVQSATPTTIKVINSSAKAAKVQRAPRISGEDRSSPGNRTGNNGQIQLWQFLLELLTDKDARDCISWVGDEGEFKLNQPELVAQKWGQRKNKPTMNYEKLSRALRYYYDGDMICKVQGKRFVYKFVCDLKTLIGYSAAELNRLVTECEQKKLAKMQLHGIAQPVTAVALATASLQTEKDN
The note with it: protein: recombinant; tags: N-terminal GST; dsDNA, one strand shown. The method in brief:
as §1

The target in another experiment is T4, ERG (Homo sapiens, UniProt P11308 1-479).
T4 sequence: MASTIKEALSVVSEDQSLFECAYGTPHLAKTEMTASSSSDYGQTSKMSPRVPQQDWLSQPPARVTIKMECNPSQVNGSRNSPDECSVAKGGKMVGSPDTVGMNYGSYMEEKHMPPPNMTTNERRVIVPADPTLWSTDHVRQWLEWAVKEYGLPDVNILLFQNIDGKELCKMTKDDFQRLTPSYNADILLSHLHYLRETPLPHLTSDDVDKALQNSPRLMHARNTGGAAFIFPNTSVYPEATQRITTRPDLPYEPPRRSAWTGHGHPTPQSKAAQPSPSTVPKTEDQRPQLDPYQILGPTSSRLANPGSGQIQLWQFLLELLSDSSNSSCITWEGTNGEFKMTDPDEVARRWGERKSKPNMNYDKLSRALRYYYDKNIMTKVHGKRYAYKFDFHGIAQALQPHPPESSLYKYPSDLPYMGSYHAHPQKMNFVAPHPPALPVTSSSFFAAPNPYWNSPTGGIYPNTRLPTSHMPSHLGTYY
To be noted: protein: recombinant; tags: N-terminal GST; dsDNA, one strand shown. The method in brief:
as §1

A further experiment has as its target ELF1 (Homo sapiens, UniProt P32519 1-619). To be noted: protein: recombinant; tags: N-terminal GST; dsDNA, one strand shown. The method in brief: as §1
For another experiment, the target named is T5, EHF (Homo sapiens, UniProt Q9NZC4 1-300).
T5 sequence: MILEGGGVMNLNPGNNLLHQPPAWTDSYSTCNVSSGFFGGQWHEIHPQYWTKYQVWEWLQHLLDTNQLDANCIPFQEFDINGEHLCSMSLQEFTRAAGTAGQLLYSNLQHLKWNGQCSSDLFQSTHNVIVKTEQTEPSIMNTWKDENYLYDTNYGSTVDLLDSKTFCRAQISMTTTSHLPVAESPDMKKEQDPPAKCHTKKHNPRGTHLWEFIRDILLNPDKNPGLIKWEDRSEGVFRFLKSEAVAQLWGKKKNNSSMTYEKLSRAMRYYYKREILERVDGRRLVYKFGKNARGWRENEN
The note with it: protein: recombinant; tags: N-terminal GST; dsDNA, one strand shown. The method in brief:
as §1

The target in another experiment is SPI1 (Homo sapiens, UniProt P17947 1-270). To be noted: protein: recombinant; tags: N-terminal GST; dsDNA, one strand shown. In outline: as §1
For the next experiment, the target named is SPIB (Homo sapiens, UniProt Q01892 1-262). To be noted: protein: recombinant; tags: N-terminal GST; dsDNA, one strand shown. The method in brief:
as §1

In another experiment the target is T6, ELK3 (Homo sapiens, UniProt P41970 1-407).
T6 sequence: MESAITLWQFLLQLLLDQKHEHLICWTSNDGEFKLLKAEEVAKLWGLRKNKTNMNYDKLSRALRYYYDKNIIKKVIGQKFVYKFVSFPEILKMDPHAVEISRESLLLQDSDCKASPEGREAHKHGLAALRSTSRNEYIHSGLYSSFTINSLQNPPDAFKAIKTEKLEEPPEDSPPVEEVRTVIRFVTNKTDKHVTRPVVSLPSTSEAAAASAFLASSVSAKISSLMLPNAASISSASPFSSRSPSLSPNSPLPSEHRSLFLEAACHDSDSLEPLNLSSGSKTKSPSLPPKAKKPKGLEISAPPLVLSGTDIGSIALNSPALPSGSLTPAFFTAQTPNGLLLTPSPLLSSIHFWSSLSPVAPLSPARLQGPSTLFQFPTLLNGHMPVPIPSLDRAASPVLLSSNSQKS
The note with it: protein: recombinant; tags: N-terminal GST; dsDNA, one strand shown. In outline: as §1

A further experiment has as its target T7, FEV (Homo sapiens, UniProt Q99581 1-238).
T7 sequence: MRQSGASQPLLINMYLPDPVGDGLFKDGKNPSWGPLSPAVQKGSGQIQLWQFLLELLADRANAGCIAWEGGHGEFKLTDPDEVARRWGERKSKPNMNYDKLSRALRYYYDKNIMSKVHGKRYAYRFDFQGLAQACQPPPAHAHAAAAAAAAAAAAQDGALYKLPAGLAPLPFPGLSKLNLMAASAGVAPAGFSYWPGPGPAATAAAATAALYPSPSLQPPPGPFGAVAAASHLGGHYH
To be noted: protein: recombinant; tags: N-terminal GST; dsDNA, one strand shown. In outline: as §1

In the next experiment the target is ETV5 (Homo sapiens, UniProt P41161 1-510). The note with it: protein: recombinant; tags: N-terminal GST; dsDNA, one strand shown. The method in brief:
as §1

The target in a further experiment is HSF1 (Homo sapiens, UniProt Q00613 1-529). The note with it: protein: recombinant; tags: N-terminal GST; chain copies: 3; dsDNA, one strand shown. In outline:
as §1

The target of the next experiment is T8, SPIC (Homo sapiens, UniProt Q8N5J4 1-248).
T8 sequence: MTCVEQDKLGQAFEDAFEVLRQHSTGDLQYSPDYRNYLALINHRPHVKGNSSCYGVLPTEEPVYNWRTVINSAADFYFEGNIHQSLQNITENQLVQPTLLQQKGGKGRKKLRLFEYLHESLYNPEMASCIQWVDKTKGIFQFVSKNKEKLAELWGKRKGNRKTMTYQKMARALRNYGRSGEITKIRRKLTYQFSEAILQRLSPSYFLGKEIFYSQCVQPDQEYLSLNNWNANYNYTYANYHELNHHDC
The note with it: protein: recombinant; tags: N-terminal GST; dsDNA, one strand shown. The method in brief:
as §1

A further experiment concerns the target ELF4 (Homo sapiens, UniProt Q99607 1-663). To be noted: protein: recombinant; tags: N-terminal GST; dsDNA, one strand shown. The method in brief:
as §1

A further experiment concerns the target T9, ELK4 (Homo sapiens, UniProt P28324-2 1-405).
T9 sequence: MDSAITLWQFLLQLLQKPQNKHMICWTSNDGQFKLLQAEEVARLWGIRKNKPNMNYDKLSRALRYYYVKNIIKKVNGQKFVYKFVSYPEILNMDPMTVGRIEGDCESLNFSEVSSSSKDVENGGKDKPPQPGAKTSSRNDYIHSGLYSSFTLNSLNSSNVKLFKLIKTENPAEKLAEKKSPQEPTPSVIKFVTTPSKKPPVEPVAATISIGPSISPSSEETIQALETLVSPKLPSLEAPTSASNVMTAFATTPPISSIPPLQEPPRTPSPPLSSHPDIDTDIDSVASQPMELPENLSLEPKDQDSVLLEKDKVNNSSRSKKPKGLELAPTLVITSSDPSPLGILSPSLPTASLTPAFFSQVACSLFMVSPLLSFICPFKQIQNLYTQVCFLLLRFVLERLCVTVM
The note with it: protein: recombinant; tags: N-terminal GST; dsDNA, one strand shown. The method in brief: as §1

The target in another experiment is T10, ETV2 (Homo sapiens, UniProt O00321 1-342).
T10 sequence: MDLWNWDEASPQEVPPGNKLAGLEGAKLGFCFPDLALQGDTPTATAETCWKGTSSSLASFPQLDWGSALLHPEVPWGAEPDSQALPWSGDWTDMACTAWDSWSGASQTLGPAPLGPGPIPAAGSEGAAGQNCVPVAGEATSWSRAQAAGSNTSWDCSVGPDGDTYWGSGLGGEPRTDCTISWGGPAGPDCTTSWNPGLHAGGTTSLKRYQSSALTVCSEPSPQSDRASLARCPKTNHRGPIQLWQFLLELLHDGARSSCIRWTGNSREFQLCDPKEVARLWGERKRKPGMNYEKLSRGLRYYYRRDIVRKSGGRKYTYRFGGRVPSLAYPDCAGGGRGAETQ
To be noted: protein: recombinant; tags: N-terminal GST; dsDNA, one strand shown. The method in brief:
as §1

In another experiment the target is T11, ELF3 (Homo sapiens, UniProt P78545 1-371).
T11 sequence: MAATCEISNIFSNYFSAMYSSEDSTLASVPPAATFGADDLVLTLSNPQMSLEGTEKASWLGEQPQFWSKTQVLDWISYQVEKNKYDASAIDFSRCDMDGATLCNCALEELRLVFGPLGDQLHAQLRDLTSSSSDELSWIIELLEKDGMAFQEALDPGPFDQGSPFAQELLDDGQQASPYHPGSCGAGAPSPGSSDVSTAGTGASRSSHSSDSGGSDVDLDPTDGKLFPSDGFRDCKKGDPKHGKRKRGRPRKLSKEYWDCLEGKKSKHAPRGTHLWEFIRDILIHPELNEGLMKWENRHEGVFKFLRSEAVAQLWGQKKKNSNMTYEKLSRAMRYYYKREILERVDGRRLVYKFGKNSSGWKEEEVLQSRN
To be noted: protein: recombinant; tags: N-terminal GST; dsDNA, one strand shown. In outline:
as §1

A further experiment deals with CRX (Homo sapiens, UniProt O43186 1-299). To be noted: protein: recombinant; tags: N-terminal GST; dsDNA, one strand shown. The method in brief:
as §1

For a further experiment, the target named is ETV1 (Homo sapiens, UniProt P50549 1-477). To be noted: protein: recombinant; tags: N-terminal GST; dsDNA, one strand shown. The method in brief:
as §1

ETV1, sequence (P50549 whole entry): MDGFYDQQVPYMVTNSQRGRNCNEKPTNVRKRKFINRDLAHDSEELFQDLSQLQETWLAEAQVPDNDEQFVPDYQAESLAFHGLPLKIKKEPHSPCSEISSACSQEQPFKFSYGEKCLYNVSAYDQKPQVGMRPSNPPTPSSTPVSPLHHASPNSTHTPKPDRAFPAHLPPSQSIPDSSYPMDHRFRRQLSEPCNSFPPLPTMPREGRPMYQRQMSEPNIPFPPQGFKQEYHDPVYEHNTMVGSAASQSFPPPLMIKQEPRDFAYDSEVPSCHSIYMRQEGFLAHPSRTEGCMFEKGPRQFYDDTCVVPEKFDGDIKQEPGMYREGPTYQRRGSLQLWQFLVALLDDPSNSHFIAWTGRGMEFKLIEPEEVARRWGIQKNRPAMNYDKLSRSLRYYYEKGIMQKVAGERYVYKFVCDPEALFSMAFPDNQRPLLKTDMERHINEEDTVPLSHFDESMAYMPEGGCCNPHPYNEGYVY
ELF4, sequence (Q99607 whole entry): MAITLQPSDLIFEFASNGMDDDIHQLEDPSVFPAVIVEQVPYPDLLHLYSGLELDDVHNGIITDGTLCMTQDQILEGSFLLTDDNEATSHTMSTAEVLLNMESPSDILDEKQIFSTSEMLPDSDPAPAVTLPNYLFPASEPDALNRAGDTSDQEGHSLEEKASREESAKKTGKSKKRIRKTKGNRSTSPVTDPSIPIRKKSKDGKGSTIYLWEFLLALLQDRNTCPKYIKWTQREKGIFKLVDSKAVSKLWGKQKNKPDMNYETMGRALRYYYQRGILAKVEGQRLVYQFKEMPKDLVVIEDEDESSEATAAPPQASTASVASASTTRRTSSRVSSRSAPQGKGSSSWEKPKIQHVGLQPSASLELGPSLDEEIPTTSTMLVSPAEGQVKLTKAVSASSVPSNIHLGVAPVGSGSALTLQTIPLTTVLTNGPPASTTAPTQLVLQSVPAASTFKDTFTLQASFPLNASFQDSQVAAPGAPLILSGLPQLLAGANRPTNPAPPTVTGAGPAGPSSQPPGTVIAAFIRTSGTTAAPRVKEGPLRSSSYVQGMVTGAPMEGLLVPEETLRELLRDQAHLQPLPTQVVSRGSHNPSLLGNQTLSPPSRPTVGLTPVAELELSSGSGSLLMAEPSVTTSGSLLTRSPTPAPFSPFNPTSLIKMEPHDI
ETV5, sequence (P41161 whole entry): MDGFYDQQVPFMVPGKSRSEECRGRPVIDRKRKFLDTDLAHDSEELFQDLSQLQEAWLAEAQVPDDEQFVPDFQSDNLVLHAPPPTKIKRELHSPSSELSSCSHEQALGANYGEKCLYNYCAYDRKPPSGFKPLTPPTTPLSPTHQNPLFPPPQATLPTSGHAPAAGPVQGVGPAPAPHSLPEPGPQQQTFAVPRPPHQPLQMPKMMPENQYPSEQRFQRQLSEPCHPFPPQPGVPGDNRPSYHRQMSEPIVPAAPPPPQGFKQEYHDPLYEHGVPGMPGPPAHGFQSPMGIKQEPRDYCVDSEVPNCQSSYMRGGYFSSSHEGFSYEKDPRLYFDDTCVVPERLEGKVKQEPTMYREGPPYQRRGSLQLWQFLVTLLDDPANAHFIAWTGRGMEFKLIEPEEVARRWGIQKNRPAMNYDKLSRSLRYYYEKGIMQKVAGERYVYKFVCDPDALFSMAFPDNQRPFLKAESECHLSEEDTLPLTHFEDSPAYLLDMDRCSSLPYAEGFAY
HSF1, sequence (Q00613 whole entry): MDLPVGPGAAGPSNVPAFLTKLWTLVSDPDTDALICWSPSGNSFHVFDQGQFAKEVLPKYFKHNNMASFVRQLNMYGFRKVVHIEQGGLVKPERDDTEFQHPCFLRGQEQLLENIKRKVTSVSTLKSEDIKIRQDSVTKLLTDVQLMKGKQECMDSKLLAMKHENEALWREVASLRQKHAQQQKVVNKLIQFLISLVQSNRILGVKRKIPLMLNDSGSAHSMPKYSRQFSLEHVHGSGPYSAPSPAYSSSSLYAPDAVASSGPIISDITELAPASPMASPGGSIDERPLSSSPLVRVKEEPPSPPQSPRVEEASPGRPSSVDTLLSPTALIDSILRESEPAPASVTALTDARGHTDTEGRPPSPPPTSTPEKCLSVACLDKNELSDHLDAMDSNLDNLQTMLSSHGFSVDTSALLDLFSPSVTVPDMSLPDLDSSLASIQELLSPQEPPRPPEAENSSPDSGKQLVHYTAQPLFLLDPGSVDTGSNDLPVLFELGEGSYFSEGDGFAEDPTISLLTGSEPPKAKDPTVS
CRX, sequence (O43186 whole entry): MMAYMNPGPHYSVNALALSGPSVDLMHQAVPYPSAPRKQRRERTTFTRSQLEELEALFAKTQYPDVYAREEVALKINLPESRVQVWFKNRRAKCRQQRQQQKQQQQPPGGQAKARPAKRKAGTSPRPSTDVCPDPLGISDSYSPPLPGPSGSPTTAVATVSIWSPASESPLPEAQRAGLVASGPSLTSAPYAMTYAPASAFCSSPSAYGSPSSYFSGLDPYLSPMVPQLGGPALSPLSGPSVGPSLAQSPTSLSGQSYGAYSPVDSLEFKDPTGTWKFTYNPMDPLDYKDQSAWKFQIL
ELF1, sequence (P32519 whole entry): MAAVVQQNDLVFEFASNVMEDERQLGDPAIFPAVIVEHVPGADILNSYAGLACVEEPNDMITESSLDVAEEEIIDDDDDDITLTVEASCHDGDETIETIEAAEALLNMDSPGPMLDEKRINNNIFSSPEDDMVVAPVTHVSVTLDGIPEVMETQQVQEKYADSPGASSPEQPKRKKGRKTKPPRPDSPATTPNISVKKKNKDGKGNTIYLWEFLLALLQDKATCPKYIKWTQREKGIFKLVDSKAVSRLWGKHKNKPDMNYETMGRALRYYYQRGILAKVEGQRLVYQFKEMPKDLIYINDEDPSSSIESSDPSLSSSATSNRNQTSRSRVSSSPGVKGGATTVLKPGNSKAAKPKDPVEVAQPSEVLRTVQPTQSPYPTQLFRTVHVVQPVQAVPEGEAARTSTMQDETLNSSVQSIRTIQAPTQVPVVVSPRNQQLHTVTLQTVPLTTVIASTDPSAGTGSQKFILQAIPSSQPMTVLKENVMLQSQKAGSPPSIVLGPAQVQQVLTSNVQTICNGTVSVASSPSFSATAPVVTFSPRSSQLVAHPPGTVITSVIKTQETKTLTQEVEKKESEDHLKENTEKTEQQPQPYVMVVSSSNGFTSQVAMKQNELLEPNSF
SPIB, sequence (Q01892 whole entry): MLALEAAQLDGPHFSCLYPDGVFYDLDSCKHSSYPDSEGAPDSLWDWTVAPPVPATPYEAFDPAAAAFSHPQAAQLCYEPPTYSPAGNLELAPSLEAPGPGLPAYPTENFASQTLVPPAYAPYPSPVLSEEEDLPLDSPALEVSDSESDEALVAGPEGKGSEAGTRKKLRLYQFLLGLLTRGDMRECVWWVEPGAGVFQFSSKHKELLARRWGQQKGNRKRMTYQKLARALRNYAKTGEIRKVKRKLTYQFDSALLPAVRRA

On to ACCTTC, for which the binding signal with FLI1 was 1.8 fold enrichment (6-mer frequency, TF over GST control); with ELK1, 1.94 fold enrichment (6-mer frequency, TF over GST control); with GABPA, 1.79 fold enrichment (6-mer frequency, TF over GST control); with ERG, 2.03 fold enrichment (6-mer frequency, TF over GST control); in the experiment with ELF1 it was 1.92 fold enrichment (6-mer frequency, TF over GST control); with EHF it was 2.02 fold enrichment (6-mer frequency, TF over GST control). Further, the binding signal was 1.75 fold enrichment (6-mer frequency, TF over GST control) with SPI1; 1.95 fold enrichment (6-mer frequency, TF over GST control) with SPIB; 1.8 fold enrichment (6-mer frequency, TF over GST control) in the experiment with ELK3; 1.97 fold enrichment (6-mer frequency, TF over GST control) in the experiment with FEV; 1.96 fold enrichment (6-mer frequency, TF over GST control) in the experiment with ETV5; 2.87 fold enrichment (6-mer frequency, TF over GST control) with HSF1. Also, the binding signal in the experiment with SPIC was 1.66 fold enrichment (6-mer frequency, TF over GST control); with ELF4, 2.06 fold enrichment (6-mer frequency, TF over GST control); with ELK4, 2.06 fold enrichment (6-mer frequency, TF over GST control); with ETV2 it was 1.71 fold enrichment (6-mer frequency, TF over GST control); with ELF3, 1.95 fold enrichment (6-mer frequency, TF over GST control); in the experiment with CRX it was 1.88 fold enrichment (6-mer frequency, TF over GST control). Besides, the binding signal with ETV1 was 1.98 fold enrichment (6-mer frequency, TF over GST control).
